Measured values reported in PubChem BioAssay (NCATS).
The source made the active and inactive calls. Calls come from the whole dose curve; as a rule, active = well fitted activation curve with a large enough effect; inconclusive = small, poorly fitted or top-dose-only effect; inactive = no such curve, though single readings can be large or run the other way.

target: Cytochrome P450 3A4 (Homo sapiens) (UniProt P08684); experiment: qHTS Assay for Activators of Cytochrome P450 3A4 (AID 885); conditions: recombinant CYP3A4, Luciferin-PPXE luminescence, 60 min; series mostly up to 57.1 µM; activity change, positive = activation: at the top concentration; note: nearly all actives have a fitted effect of over 65% in size
Sequence (P08684 whole entry, looked up): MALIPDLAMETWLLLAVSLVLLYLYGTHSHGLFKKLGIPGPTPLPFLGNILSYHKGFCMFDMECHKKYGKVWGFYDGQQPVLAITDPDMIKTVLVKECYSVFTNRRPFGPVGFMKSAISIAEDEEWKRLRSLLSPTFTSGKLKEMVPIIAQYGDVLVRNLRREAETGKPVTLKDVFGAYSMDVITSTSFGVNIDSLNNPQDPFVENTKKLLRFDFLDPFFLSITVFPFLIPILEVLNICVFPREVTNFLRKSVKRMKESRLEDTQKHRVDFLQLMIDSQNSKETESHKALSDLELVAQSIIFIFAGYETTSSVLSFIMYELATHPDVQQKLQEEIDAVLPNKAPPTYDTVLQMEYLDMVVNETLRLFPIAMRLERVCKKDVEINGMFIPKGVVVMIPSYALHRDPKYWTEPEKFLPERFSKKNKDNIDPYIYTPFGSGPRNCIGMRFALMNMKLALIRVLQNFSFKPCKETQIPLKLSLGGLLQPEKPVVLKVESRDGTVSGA
Method: NIH Molecular Libraries Screening Centers Network [MLSCN]
NIH Chemical Genomics Center [NCGC]
The P450 gene superfamily is involved in the metabolism and clearance of xenobiotics. This assay used human CYP3A4 to measure the dealkylation of luciferin-6' phenylpiperazinylyl (Luciferin-PPXE; […]) to luciferin. The luciferin is then measured by luminescence after the addition of a luciferase detection reagent. Luciferin-PPXE concentration in the assay was equal to its KM for CYP3A4. Inhibitors and some substrates limit the production of luciferin, and decrease measured luminescence; activators increase the production of luciferin and luminescence.
NCGC Assay Protocol Summary:
Two uL of enzyme and substrate mix (final concentrations: 20nM CYP3A4, 25uM Luciferin-PPXE, 200mM KPO4) were dispensed into a white, solid bottom 1536-well microtiter plate. 23nL of compound was transferred by a pin tool. The plate was incubated at RT for 10 min. Two uL of an NADPH regeneration solution (Promega supplied reagent) was dispensed and the reaction was allowed to continue for 60 min at RT. Then the reaction was stopped by reconstituted luciferin detection buffer. After another 20 min of incubation the plate was read on the ViewLux (Perkin Elmer) at 60 sec exposure and 2x2 binning. This protocol was carried out with Promega-Glo reagents and further information can be found at http://www.promega.com/tbs/tb325/tb325.pdf. Data were normalized to the to AC100 inhibition (57 uM ketoconazole).
Keywords: P450, CYP2D6, Luciferase, MLSMR, MLSCN, NIH Roadmap, qHTS, NCGC
Potency is the fitted concentration of half-maximal effect.

Activity change, positive = activation, inactive:
O=C(c1cccc(F)c1)N1CCC2(CCCN(c3ccc(-c4ccccc4)cc3)C2)CC1 -54.2%
COc1cccc(Cn2c(=O)c(-c3ccccc3)nc3cnc(OC)nc32)c1 -88.8%
CN=C1N[C@H](c2ccccc2)N(c2ccccc2)S1 -87.7%
CN(C)C(=O)c1ccc(-c2cncnc2NCc2cccnc2)cc1 -64.6%
COc1ccc(C(=O)N2CCC[C@@]3(CCN(Cc4cc(C(F)(F)F)cc(C(F)(F)F)c4)C3)C2)cc1 -100%
c1ccc(C(c2ccccc2)N2CCCC3(CCNCC3)C2)cc1 -75%
Cn1c(=O)cnc2cnc(Nc3ccccc3)nc21 -46%
Cc1cccc(CNc2ccnc(-c3ccccc3C(F)(F)F)n2)c1 -58.8%
COc1ccc2c(c1)OCc1c-2oc2cc(OC)ccc12 -57.8%
Clc1ccccc1-c1nc(NCc2cccnc2)c2ccccc2n1 -98.1%
Cn1cccc1C(=O)N1CCC2(CCCN(Cc3ccccc3)C2)CC1 -34.3%
CS(=O)(=O)Nc1cccc(-c2ccc3ncnc(N4CCOCC4)c3c2)c1 -107%
Clc1ccccc1-c1nc(NCc2cccs2)c2ccccc2n1 -91.9%
Cc1ccccc1[C@@H](OCCN(C)C)c1ccccc1 -30.3%
O=C(c1cccc(F)c1)N1CCC2(CCCN(c3ccccc3)C2)CC1 -59.5%
O=C(c1cccc(F)c1)N1CCC2(CCCN(Cc3nccs3)C2)CC1 -75.9%
COc1cccc(Cn2c(=O)c(-c3cccc(C#N)c3)nc3cnc(Nc4ccccc4)nc32)c1 -32.5%
CN(C)C(=O)c1ccc(-c2nc(NCc3cccnc3)c3ccccc3n2)cc1 -87%
CN1CCCC2(CCN(C(=O)c3cc(C(F)(F)F)cc(C(F)(F)F)c3)CC2)C1 -36.9%
COc1ccc2[nH]cc(CCNc3nc(-c4ccccc4CN(C)C)nc4ccccc34)c2c1 -49.6%
COc1ccccc1CNc1ncncc1-c1ccccc1OC -99.3%
N#Cc1cccc(NC(=O)N2CCCC3(CCN(C(=O)c4cc(C(F)(F)F)cc(C(F)(F)F)c4)CC3)C2)c1 -82%
CN(C)c1ccc(-c2cncnc2Nc2ccc(F)cc2)cc1 -116%
c1ccc(CNc2nc(-c3ccc4c(c3)OCO4)nc3ccccc23)cc1 -120%
COc1ccc(-c2nc3cnc(OCc4ccccc4)nc3n(CCC#N)c2=O)cc1 -51.6%
CN(C)C(=O)c1ccc(-c2nccc(NCc3cccnc3)n2)cc1 -69.5%
COc1ccc(-c2nc3cnc(N4CCNCC4)nc3n(CCC#N)c2=O)cc1 -44.4%
COc1ccc(C(=O)N2CCC[C@@]3(CCN(C(=O)Nc4cccc(C#N)c4)C3)C2)cc1 -88.8%
COc1ccccc1CCn1c(=O)c(-c2ccc(F)c(F)c2)nc2cncnc21 -80.7%
Cn1cc(-c2nc3cnc(N4CCNCC4)nc3n(-c3ccccc3)c2=O)c2ccccc21 -46.6%
Cc1noc(C)c1C(=O)N1CCC[C@@]2(CCN(C(=O)Nc3ccccc3)C2)C1 -74.7%
COc1ccc(C(=O)N2CCC3(CCCN(Cc4cc(C(F)(F)F)cc(C(F)(F)F)c4)C3)CC2)cc1 -88.7%
CCNc1ncc2nc(-c3cccs3)c(=O)n(CCc3ccccc3)c2n1 -57.6%
Cc1cnc(CNc2nc(-c3ccc4c(c3)OCO4)nc3ccccc23)cn1 -88.2%
CC[C@H](NC(C)C)[C@H](O)c1ccc(O)c(O)c1 -93.1%
O=C(Nc1ccccc1)N1CCCC2(CCN(C(=O)c3csnn3)CC2)C1 -69.7%
Cc1noc(C)c1C(=O)N1CCC2(CCCN(Cc3ccccc3)C2)CC1 -33.3%

Potency, active:
N#Cc1cccc(NC(=O)N2CCC3(CC2)CCN(C(=O)c2cccc(F)c2)CC3)c1 7.94 µM

Potency, inactive:
CC(=O)OCC1=C(C(=O)O)N2C(=O)[C@@H](NC(=O)CSc3ccncc3)[C@@H]2SC1
O=C1C=CC2=C3c4cc(O)c(O)cc4CC3(O)COC2=C1O (stereo not given)
